Laboratory results as given in the supplement of paper PMC13380429.

Test system: Vero E6 infected with SARS-CoV-2
Assay: inhibition of SARS-CoV-2 cytopathic effect; higher = more antiviral protection, active = above 15
Details: 48 h

Measured: inhibition of SARS-CoV-2 cytopathic effect

C[C@]12CCC(=O)C(O)=C1CC[C@@H]1[C@@H]2CC[C@]2(C)C(=O)CC[C@@H]12 [formestane]
inactive: 1 nM -6.07% | 8.33 nM -1.52% | 100 nM 4.22% | 833.33 nM 6.78% | 10000 nM -1.65%

O=C(c1ccccn1)c1cnn2c(-c3ccncc3)ccnc12 [ocinaplon]
inactive: 1 nM 0.32% | 8.33 nM -1.43% | 100 nM -0.52% | 833.33 nM -3.04% | 10000 nM -0.62%

CCCC(=O)O[C@]1(C(=O)CCl)[C@@H](C)C[C@H]2[C@@H]3CCC4=CC(=O)C=C[C@]4(C)[C@@]3(F)C(=O)C[C@@]21C [clobetasone-butyrate]
inactive: 1 nM -0.68% | 8.33 nM -1.04% | 100 nM -5.39% | 833.33 nM -1.94% | 10000 nM 0.48%

CC(CCc1ccc(O)cc1)NCCc1ccc(O)c(O)c1 (stereo not given) [dobutamine]
inactive: 1 nM -0.38% | 8.33 nM -2.55% | 100 nM -1.12% | 833.33 nM -2.15% | 10000 nM -0.94%

CCn1cc(C(=O)O)c(=O)c2cc(F)c(N3CCNCC3)nc21 [enoxacin]
inactive: 1 nM 4.58% | 8.33 nM 2.38% | 100 nM 0.25% | 833.33 nM -2.16% | 10000 nM 0.56%

CN(CCc1ccc(Cl)c(Cl)c1)CCN1CCCC1
inactive: 1 nM -1.5% | 8.33 nM -0.54% | 100 nM 2% | 833.33 nM 3.84% | 10000 nM -1.25%

CS(=O)(=O)Nc1ccc2oc3c(OC(F)F)ccc(C(=O)Nc4c(Cl)cncc4Cl)c3c2c1 [oglemilast]
inactive: 1 nM -1% | 8.33 nM 0.83% | 100 nM 1.63% | 833.33 nM 0.94% | 10000 nM 1.89%
